Measurements reported in PubChem BioAssay (EPA / NIEHS).
Calls of active or inactive are those of the source. The calls were made as follows: active = hit-call score of the fitted dose curve at least 0.9, where 1 is the maximum; inactive = score below 0.9.

What follows are compounds tested against X-box-binding protein 1 (Homo sapiens) (UniProt P17861) (assay: ATG_Xbp1_CIS: Attagene CIS-FACTORIAL HepG2 Assay for human X-box Binding Protein 1 (XBP1) (AID 2282972)). Conditions: HepG2 XBP1 cis-element reporter, Attagene multiplex; actives raise or lower the signal.
X-box-binding protein 1 (Homo sapiens), sequence (P17861 whole entry, looked up): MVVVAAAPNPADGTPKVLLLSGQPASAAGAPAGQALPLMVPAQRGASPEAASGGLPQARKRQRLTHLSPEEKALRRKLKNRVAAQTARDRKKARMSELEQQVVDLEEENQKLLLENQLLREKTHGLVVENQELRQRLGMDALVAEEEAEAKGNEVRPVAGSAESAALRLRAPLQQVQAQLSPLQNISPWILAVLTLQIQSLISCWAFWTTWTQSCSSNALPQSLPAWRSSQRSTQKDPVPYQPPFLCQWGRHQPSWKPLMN
Experimental: ATG_CIS is a cell-based, multiplexed-readout assay that uses HepG2, a human liver cell line, with measurements taken at 24 hours after chemical dosing in a 24-well plate.ATG_Xbp1_CIS is one of 52 assay component(s) measured or calculated from the ATG_CIS assay. It is designed to make measurements of mRNA induction, a form of inducible reporter, as detected with fluorescence intensity signals by Reverse transcription polymerase chain reaction (RT-PCR) and Capillary electrophoresis technology.Data from the assay component ATG_Xbp1_CIS was analyzed into 1 assay endpoint. This assay endpoint, ATG_Xbp1_CIS, was analyzed with bidirectional fitting relative to DMSO as the negative control and baseline of activity. Using a type of inducible reporter, measures of mRNA for gain or loss-of-signal activity can be used to understand the reporter gene at the transcription factor-level as they relate to the gene XBP1. Furthermore, this assay endpoint can be referred to as a primary readout, because this assay has produced multiple assay endpoints where this one serves a reporter gene function. To generalize the intended target to other relatable targets, this assay endpoint is annotated to the dna binding intended target family, where the subfamily is basic leucine zipper.
Human liver HepG2 cells are transiently transfected with multiple reporter transcription units (MRTUs) in 6-well plates using FuGene 6 reagent (Roche; 3 ml FuGene/1 mg DNA). The MRTU constructs are regulated by a cis-regulating element (promoter). […] A major difference between the CIS and TRANS system is that in CIS activities of endogenous TFs are measured, whereas the TRANS assay evaluates changes in activities of exogenous, chimeric NR-Gal4 proteins. […] At the end of 24 hour incubation, total RNA was isolated using TriZol reagent (Invitrogen). The isolated RNA is then reverse-transcribed using oligo(dT) primer and Mo-MLV reverse transcriptase (Invitrogen) with DNAse I (Ambion) treatment for 30 min. The one-tenth of the produced cDNA was amplified by PCR using Taq DNA polymerase (Invitrogen) and two reporter sequence-specific primers. The PCR products were fluorescently labeled by primer extension with 6-arboxyfluorescein (6-FAM) 5'-labeled reporter sequence-specific primer (2 min at 95 C, 20 s at 68 C and 10 min at 72 C) and these products were digested with 5U of HpaI (New England Biolabs) for 2h at 37 C. The fragments were purified using Qiaquick PCR columns (Qiagen), analyzed on an ABI 3130xL genetic analyzer (Applied Biosystems) with peak positions identified by using a set of X-rhodamine (ROX)-labeled MapMarker1000 molecular weight standards (BioVentures). The raw capillary electrophoresis data was processed using Attagraph software (Attagene).

SMILES | outcome | AC50
ClCCCCCCCl | inactive | –
Cc1ccccc1CCl | inactive | –
C=CCN(CC=C)C(=O)C(Cl)Cl | inactive | –
O=[N+]([O-])c1ccc(Cl)cc1 | inactive | –
O=C(O)CCCc1ccc(N(CCCl)CCCl)cc1 | inactive | –
O=c1c2ccccc2c(=O)c2c1cc(Cl)c1[nH]c3c([nH]c12)c(Cl)cc1c(=O)c2ccccc2c(=O)c13 | inactive | –
COc1cc(OC)nc(Oc2cccc(Oc3nc(OC)cc(OC)n3)c2C(=O)O)n1 | inactive | –
O=S(=O)(O)O | inactive | –
CC(C)(C)C(O)C(Oc1ccc(-c2ccccc2)cc1)n1cncn1 (stereo not given) | inactive | –
[N-]=[N+]=CC(=O)OC[C@H](N)C(=O)O | inactive | –
CN1C[C@H](C(=O)N[C@]2(C)O[C@@]3(O)[C@@H]4CCCN4C(=O)[C@H](Cc4ccccc4)N3C2=O)C=C2c3cccc4[nH]cc(c34)C[C@H]21 | inactive | –
C=CC(=O)OC | inactive | –
O=C1C(Cl)=C(Cl)C(=O)C(Cl)=C1Cl | inactive | –
O=C(NCNC(=O)NC1C(=O)NC(=O)N1CO)NC1C(=O)NC(=O)N1CO (stereo not given) | – | 151 µM (active)
Cl/C=C\CCl | inactive | –
Cc1ccc(C)c2ccccc12 | inactive | –
CN(C)N | inactive | –
COCC(=O)N(c1c(C)cccc1C)N1CCOC1=O | inactive | –
CCOC(=O)N(C)N=O | inactive | –
O=C1C=CC(=O)C=C1 | inactive | –

SMILES | outcome | AC50
O=C(O)CCl | inactive | –
CC(Cc1ccc(C(C)(C)C)cc1)CN1C[C@@H](C)O[C@@H](C)C1 (stereo not given in full) | inactive | –
C[C@]12CCC(=O)C(O)=C1CC[C@@H]1[C@@H]2CC[C@]2(C)C(=O)CC[C@@H]12 | inactive | –
CCc1cccc(C)c1N(C(=O)CCl)[C@@H](C)COC | inactive | –
Oc1cc(Cl)ccc1Cl | inactive | –
[Cl-].[Cl-].[Cl-].[Yb+3] | inactive | –
CN(C)C(=O)C(c1ccccc1)c1ccccc1 | inactive | –
Cc1ccc(N(SC(F)(Cl)Cl)S(=O)(=O)N(C)C)cc1 | – | 17 µM (active)
CC1(C)C(=O)NC(=O)NC1=O | inactive | –
S=c1[nH]c2ccccc2[nH]1 | inactive | –
O=[N+]([O-])O | inactive | –
N#CCCCl | inactive | –
CCOP(=O)(OCC)Oc1ccc([N+](=O)[O-])cc1 | inactive | –
[CH3][Sn]([CH3])([Cl])[Cl] | inactive | –
O=[N+]([O-])O.O=[N+]([O-])O.[Cd] | – | 1.43 µM (active)
CNC(=O)Oc1cc(C)c(SC)c(C)c1 | – | 68.3 µM (active)
CC(O)CN(CC(C)O)CC(C)O (stereo not given) | inactive | –
N#CCCCCC#N | inactive | –
CC[N+](=O)[O-] | inactive | –
Oc1ccc(Cl)cc1 | inactive | –
